# Reference: the supplement of paper PMC8728848
# Shown is part of a subset that was picked to be rich in the strongest signals.
# B1: B3GalT2 (Rattus norvegicus) (protein)
# chain: LMLQWRRRHCCFAKMSWNAKRSLFRTHLMGVLSLVFLFAMFLFFNHHDWLPGRPGFKENPVTYTFRGFRSTKTETNQSSLRNIWKEVVPQTLRPQTATNSNNTELSPQGVTGLENTLSANGSIYNEKGTGHPNSYHFKYIINEPEKCQEKSPFLILLIAAEPGQIEARRAIRQTWGNETLAPGIQITRIFLLGISIKLNGYLQHAIQEESIQYHDIIQQEYLDTYYNLTIKTLMGMNWVATYCPHTPYVMKTDSDMFVNTEYLIHKLLKPDLPPRHNYFTGYLMRGYAPNRNKDSKWYMPPDLYPSERYPVFCSGTGYVFSGDLAEKIFKVSLGIRRLHLEDVYVGICLAKLRVDPVPPPNEFVFNHWRVSYSSCKYSHLITSHQFQPSELIKYWNHLQQNKHNACVNAAKEKAGRYRHRKLH
# What was measured:
# Experiment in all cases: glycan array binding signal (z-score within array); higher = stronger binding
# Details in all cases: glycan notation: IUPAC condensed, linker removed
# Fuc(a1-2)Gal(b1-3)GlcNAc = molecular target: Fuc(a1-2)Gal(b1-3)GlcNAc
# Summary of the method: (§1)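 The Consortium for Functional Glycomics database supplied 3228 glycan arrays, of which those lacking an available protein sequence were dropped. The binding signal, a within-array Z-score, was averaged across arrays of the same protein sequence and across linkers. Negative scores can be read as non-binding.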
# [1] = molecular target: Fuc(a1-2)Gal(b1-3)GlcNAc6S
# Summary of the method: as §1
# Fuc(a1-2)Gal(b1-4)Glc = molecular target: Fuc(a1-2)Gal(b1-4)Glc
# Summary of the method: as §1
# [2] = molecular target: Fuc(a1-2)Gal(b1-4)GlcNAc(b1-3)GalNAc
# Summary of the method: as §1
# [3] = molecular target: Fuc(a1-2)Gal(b1-4)[Fuc(a1-3)]GlcNAc(b1-2)[Fuc(a1-2)Gal(b1-4)[Fuc(a1-3)]GlcNAc(b1-4)]Man(a1-3)[Fuc(a1-2)Gal(b1-4)[Fuc(a1-3)]GlcNAc(b1-2)Man(a1-6)]Man(b1-4)GlcNAc(b1-4)GlcNAc
# Summary of the method: as §1
# [4] = molecular target: Fuc(a1-2)Gal6S(b1-3)GlcNAc
# Summary of the method: as §1
# [5] = molecular target: Fuc(a1-2)[GalNAc(a1-3)]Gal(b1-3)GlcNAc(b1-2)Man(a1-3)[Fuc(a1-2)[GalNAc(a1-3)]Gal(b1-3)GlcNAc(b1-2)Man(a1-6)]Man(b1-4)GlcNAc(b1-4)GlcNAc
# Summary of the method: as §1
# [6] = molecular target: Fuc(a1-2)[GalNAc(b1-3)]Gal
# Summary of the method: as §1
# [7] = molecular target: Fuc(a1-3)[Gal(b1-4)]GlcNAc(b1-3)Gal(b1-4)[Fuc(a1-3)]GlcNAc(b1-3)Gal(b1-4)[Fuc(a1-3)]GlcNAc
# Summary of the method: as §1
# [8] = molecular target: Fuc(a1-3)[Gal3S(b1-4)]Glc
# Summary of the method: as §1
# [9] = molecular target: Fuc(a1-3)[GalNAc(b1-4)]GlcNAc6S
# Summary of the method: as §1
# [10] = molecular target: Gal(a1-3)Gal(b1-4)GlcNAc(b1-2)Man
# Summary of the method: as §1
# [11] = molecular target: Gal(a1-3)[Gal(a1-4)]Gal(b1-4)GlcNAc
# Summary of the method: as §1
# [12] = molecular target: Gal(b1-3)GalNAc(a1-3)[Fuc(a1-2)]Gal(b1-4)Glc
# Summary of the method: as §1
# [13] = molecular target: Gal(b1-3)GlcNAc(b1-2)Man(a1-3)[Gal(b1-3)GlcNAc(b1-2)Man(a1-6)]Man(b1-4)GlcNAc(b1-4)[Fuc(a1-6)]GlcNAc
# Summary of the method: as §1
# [14] = molecular target: Gal(b1-3)GlcNAc(b1-2)Man(a1-3)[GlcNAc(b1-4)][Gal(b1-3)GlcNAc(b1-2)Man(a1-6)]Man(b1-4)GlcNAc(b1-4)GlcNAc
# Summary of the method: as §1
# [15] = molecular target: Gal(b1-3)GlcNAc(b1-3)Gal(b1-4)GlcNAc(b1-3)Gal(b1-4)GlcNAc(b1-2)[Gal(b1-3)GlcNAc(b1-3)Gal(b1-4)GlcNAc(b1-3)Gal(b1-4)GlcNAc(b1-6)]Man(a1-6)[Gal(b1-3)GlcNAc(b1-3)Gal(b1-4)GlcNAc(b1-3)Gal(b1-4)GlcNAc(b1-2)Man(a1-3)]Man(b1-4)GlcNAc(b1-4)[Fuc(a1-6)]GlcNAc
# Summary of the method: as §1
# [16] = molecular target: Gal(b1-3)GlcNAc(b1-3)GalNAc
# Summary of the method: as §1
# [17] = molecular target: Gal(b1-3)GlcNAc(b1-6)[Gal(b1-3)]GalNAc
# Summary of the method: as §1
# [18] = molecular target: Gal(b1-4)GlcNAc(b1-2)Man(a1-3)[Gal(b1-4)GlcNAc(b1-2)Man(a1-6)]Man(b1-4)GlcNAc(b1-4)GlcNAc
# Summary of the method: as §1
# [19] = molecular target: Gal(b1-4)GlcNAc(b1-2)Man(a1-3)[GlcNAc(b1-2)Man(a1-6)]Man(b1-4)GlcNAc(b1-4)GlcNAc
# Summary of the method: as §1
# [20] = molecular target: Gal(b1-4)GlcNAc(b1-3)Gal(b1-4)GlcNAc
# Summary of the method: as §1
# Gal3S(b1-3)GalNAc = molecular target: Gal3S(b1-3)GalNAc
# Summary of the method: as §1
# Gal6S(b1-3)GlcNAc = molecular target: Gal6S(b1-3)GlcNAc
# Summary of the method: as §1
# Gal6S(b1-4)GlcNAc = molecular target: Gal6S(b1-4)GlcNAc
# Summary of the method: as §1
# GalNAc(a1-3)GalNAc = molecular target: GalNAc(a1-3)GalNAc
# Summary of the method: as §1
# [21] = molecular target: GalNAc(a1-3)GalNAc(b1-3)Gal(a1-4)Gal(b1-4)Glc
# Summary of the method: as §1
# [22] = molecular target: GalNAc(b1-3)Gal(a1-4)Gal(b1-4)GlcNAc(b1-3)Gal(b1-4)Glc
# Summary of the method: as §1
# [23] = molecular target: GlcNAc(b1-3)Gal(b1-4)GlcNAc(b1-2)Man(a1-3)[GlcNAc(b1-3)Gal(b1-4)GlcNAc(b1-2)Man(a1-6)]Man(b1-4)GlcNAc(b1-4)GlcNAc
# Summary of the method: as §1
# [24] = molecular target: GlcNAc(b1-3)Gal(b1-4)GlcNAc(b1-3)Gal(b1-4)GlcNAc(b1-3)Gal(b1-4)GlcNAc(b1-3)Gal(b1-4)GlcNAc(b1-2)[GlcNAc(b1-3)Gal(b1-4)GlcNAc(b1-3)Gal(b1-4)GlcNAc(b1-3)Gal(b1-4)GlcNAc(b1-3)Gal(b1-4)GlcNAc(b1-6)]Man(a1-6)[GlcNAc(b1-3)Gal(b1-4)GlcNAc(b1-3)Gal(b1-4)GlcNAc(b1-3)Gal(b1-4)GlcNAc(b1-3)Gal(b1-4)GlcNAc(b1-2)Man(a1-3)]Man(b1-4)GlcNAc(b1-4)[Fuc(a1-6)]GlcNAc
# Summary of the method: as §1
# Kdn(a2-3)Gal(b1-4)GlcNAc = molecular target: Kdn(a2-3)Gal(b1-4)GlcNAc
# Summary of the method: as §1
# Man(a1-2)Man(a1-3)Man = molecular target: Man(a1-2)Man(a1-3)Man
# Summary of the method: as §1
# [25] = molecular target: Man(a1-2)Man(a1-3)[Man(a1-2)Man(a1-6)]Man(a1-6)[Man(a1-2)Man(a1-2)Man(a1-3)]Man(b1-4)GlcNAc(b1-4)GlcNAc
# Summary of the method: as §1
# [26] = molecular target: Neu5Ac(a2-3)Gal(b1-3)GalNAc(b1-3)Gal(a1-4)Gal(b1-4)Glc
# Summary of the method: as §1
# [27] = molecular target: Neu5Ac(a2-3)Gal(b1-4)GlcNAc
# Summary of the method: as §1
# [28] = molecular target: Neu5Ac(a2-3)Gal(b1-4)GlcNAc(b1-2)Man(a1-3)[GlcNAc(b1-4)][Neu5Ac(a2-3)Gal(b1-4)GlcNAc(b1-2)Man(a1-6)]Man(b1-4)GlcNAc(b1-4)GlcNAc
# Summary of the method: as §1
# [29] = molecular target: Neu5Ac(a2-3)Gal(b1-4)GlcNAc(b1-2)Man(a1-3)[Neu5Ac(a2-3)Gal(b1-4)GlcNAc(b1-2)Man(a1-6)]Man(b1-4)GlcNAc(b1-4)GlcNAc
# Summary of the method: as §1
# [30] = molecular target: Neu5Ac(a2-3)Gal(b1-4)[Fuc(a1-3)]GlcNAc6S
# Summary of the method: as §1
# Neu5Ac(a2-3)GalNAc = molecular target: Neu5Ac(a2-3)GalNAc
# Summary of the method: as §1
# Neu5Ac(a2-6)Gal = molecular target: Neu5Ac(a2-6)Gal
# Summary of the method: as §1
# [31] = molecular target: Neu5Ac(a2-6)Gal(b1-4)GlcNAc(b1-2)Man(a1-6)[Man(a1-3)]Man(b1-4)GlcNAc(b1-4)GlcNAc
# Summary of the method: as §1
# [32] = molecular target: Neu5Ac(a2-6)Gal(b1-4)GlcNAc(b1-2)[Neu5Ac(a2-6)Gal(b1-4)GlcNAc(b1-4)]Man(a1-3)[GlcNAc(b1-4)][Neu5Ac(a2-6)Gal(b1-4)GlcNAc(b1-2)[Neu5Ac(a2-6)Gal(b1-4)GlcNAc(b1-6)]Man(a1-6)]Man(b1-4)GlcNAc(b1-4)GlcNAc
# Summary of the method: as §1
# [33] = molecular target: Neu5Ac(a2-6)Gal(b1-4)GlcNAc(b1-2)[Neu5Ac(a2-6)Gal(b1-4)GlcNAc(b1-4)]Man(a1-3)[GlcNAc(b1-4)][Neu5Ac(a2-6)Gal(b1-4)GlcNAc(b1-4)Man(a1-6)]Man(b1-4)GlcNAc(b1-4)GlcNAc
# Summary of the method: as §1
# [34] = molecular target: Neu5Ac(a2-6)Gal(b1-4)GlcNAc(b1-3)Gal(b1-4)GlcNAc(b1-3)Gal(b1-4)GlcNAc(b1-2)Man(a1-3)[Neu5Ac(a2-6)Gal(b1-4)GlcNAc(b1-3)Gal(b1-4)GlcNAc(b1-3)Gal(b1-4)GlcNAc(b1-2)Man(a1-6)]GalNAc
# Summary of the method: as §1
# [35] = molecular target: Neu5Ac(a2-6)Gal(b1-4)GlcNAc(b1-3)[Neu5Ac(a2-6)Gal(b1-4)GlcNAc(b1-6)]GalNAc
# Summary of the method: as §1
# [36] = molecular target: Neu5Gc(a2-3)Gal(b1-4)[Fuc(a1-3)]GlcNAc
# Summary of the method: as §1
binder,measurement,setting,value
B1,glycan array binding signal (z-score),Fuc(a1-2)Gal(b1-3)GlcNAc,0.359
same,glycan array binding signal (z-score),[1],-0.012
same,glycan array binding signal (z-score),Fuc(a1-2)Gal(b1-4)Glc,-0.322
same,glycan array binding signal (z-score),[2],0.324
same,glycan array binding signal (z-score),[3],-0.914
same,glycan array binding signal (z-score),[4],0.207
same,glycan array binding signal (z-score),[5],-0.832
same,glycan array binding signal (z-score),[6],3.23
same,glycan array binding signal (z-score),[7],-0.328
same,glycan array binding signal (z-score),[8],0.499
same,glycan array binding signal (z-score),[9],2.41
same,glycan array binding signal (z-score),[10],-0.684
same,glycan array binding signal (z-score),[11],0.28
same,glycan array binding signal (z-score),[12],-0.035
same,glycan array binding signal (z-score),[13],-0.68
same,glycan array binding signal (z-score),[14],-0.55
same,glycan array binding signal (z-score),[15],2.97
same,glycan array binding signal (z-score),[16],0.129
same,glycan array binding signal (z-score),[17],0.217
same,glycan array binding signal (z-score),[18],-0.8
same,glycan array binding signal (z-score),[19],-0.763
same,glycan array binding signal (z-score),[20],0.439
same,glycan array binding signal (z-score),Gal3S(b1-3)GalNAc,0.283
same,glycan array binding signal (z-score),Gal6S(b1-3)GlcNAc,2.69
same,glycan array binding signal (z-score),Gal6S(b1-4)GlcNAc,-0.022
same,glycan array binding signal (z-score),GalNAc(a1-3)GalNAc,-0.798
same,glycan array binding signal (z-score),[21],-0.606
same,glycan array binding signal (z-score),[22],-0.596
same,glycan array binding signal (z-score),[23],-0.524
same,glycan array binding signal (z-score),[24],-1.04
same,glycan array binding signal (z-score),Kdn(a2-3)Gal(b1-4)GlcNAc,2.76
same,glycan array binding signal (z-score),Man(a1-2)Man(a1-3)Man,0.139
same,glycan array binding signal (z-score),[25],-0.337
same,glycan array binding signal (z-score),[26],-0.318
same,glycan array binding signal (z-score),[27],1.9
same,glycan array binding signal (z-score),[28],0.483
same,glycan array binding signal (z-score),[29],1.88
same,glycan array binding signal (z-score),[30],0.576
same,glycan array binding signal (z-score),Neu5Ac(a2-3)GalNAc,2.8
same,glycan array binding signal (z-score),Neu5Ac(a2-6)Gal,2.53
same,glycan array binding signal (z-score),[31],0.005
same,glycan array binding signal (z-score),[32],2.01
same,glycan array binding signal (z-score),[33],1.82
same,glycan array binding signal (z-score),[34],2.1
same,glycan array binding signal (z-score),[35],-1.14
same,glycan array binding signal (z-score),[36],-0.164
